KinaseGlo FLuc: Kinase-Glo luciferase inhibition (counter-screen) | Q27757 | Kinase-Glo luciferase, ATP luminescence, 8 min | Potency, µM (doses to about 38.3 µM), inactives show at the highest dose activity change, negative = inhibition, most hits filed as inhibitors | 200,000 tested, 0.28% active | AID 1379; further: on the % scale 0 is the no-effect control and ±100 the full control effect; nearly all actives have a fitted effect of over 60% in size
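Light output from Kinase-Glo luciferase with luciferin and 10 uM ATP in 50 mM imidazole pH 7.2, KCl, MgCl2, Tween 20, BSA; compound pin-delivered, 8-min ambient incubation, then luminescence read.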
FLuc modulator: inhibits or activates purified firefly luciferase, miR-21 counter-screen; 360,000 tested, 6.9% active; Potency, µM (titrated, usually from 57.5 µM), for inactives: at the top dose activity change, negative = inhibition, hits mostly inhibitors; P08659; purified FLuc, Km substrates, luminescence inhibition;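 further: plate controls were vehicle for no effect and reference inhibitor for full effect; nearly all actives have a fitted effect of over 55% in size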
Target sequence (P08659 whole entry, looked up): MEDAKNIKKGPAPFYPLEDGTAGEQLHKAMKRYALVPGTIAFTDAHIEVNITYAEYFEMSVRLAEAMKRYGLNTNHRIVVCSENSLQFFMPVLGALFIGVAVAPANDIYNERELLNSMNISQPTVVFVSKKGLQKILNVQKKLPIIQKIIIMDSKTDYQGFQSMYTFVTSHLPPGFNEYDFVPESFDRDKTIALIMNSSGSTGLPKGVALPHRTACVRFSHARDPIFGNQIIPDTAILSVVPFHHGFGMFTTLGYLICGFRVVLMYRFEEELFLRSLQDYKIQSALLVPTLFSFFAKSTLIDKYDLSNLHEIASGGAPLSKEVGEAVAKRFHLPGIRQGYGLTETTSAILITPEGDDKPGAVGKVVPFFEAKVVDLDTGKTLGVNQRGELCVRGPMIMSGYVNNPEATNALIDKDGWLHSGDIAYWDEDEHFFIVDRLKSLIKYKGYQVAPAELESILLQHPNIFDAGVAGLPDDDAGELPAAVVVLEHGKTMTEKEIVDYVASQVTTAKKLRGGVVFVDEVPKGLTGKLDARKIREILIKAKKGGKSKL
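Purified P. pyralis luciferase (10nM final) with 10uM D-luciferin and 10uM ATP (Km levels) in 50mM Tris acetate pH 7.5, 10mM Mg acetate, 0.01% Tween-20, 0.05% BSA; qHTS 6-point titration, ~60 µM downward; luminescence read.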
NPC1 prom act: activators of NPC1 promoter; AID 485313; Potency, µM (titrated, usually from 9.22 µM), for inactives: at the highest dose activation, actives largely listed as activators; 320,000 tested, 2.4% active; Huh7 NPC1 promoter luciferase reporter, 24 h; further: % of control where 0% means no effect; nearly all actives have a fitted effect of over 60% in size
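Luciferase expression driven by the NPC1 promoter was measured in stably transfected Huh7 cells after a 24 h compound incubation, using a luciferase reagent and a luminescence read.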
Rab9 promoter act: activators of Rab9 promoter; Potency, µM (titrated, usually from 9.22 µM), for inactives: at the top dose activation, negative = inhibition, most hits filed as activators; 320,000 tested, 2.8% active; Huh7 Rab9 promoter-luciferase reporter, luminescence, 24 h; further: % of control where 0% means no effect; nearly all actives have a fitted effect of over 60% in size
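Rab9 promoter-driven luciferase in stably transfected Huh7 cells; 1500 cells/well rested 2 h, exposed to compound in DMSO for 24 h at 37 °C, 5% CO2. Luminescence read 10 min after adding luciferase reagent at ambient temperature.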
SMN2 splice enh: increases expression of the SMN2 splice variant | HEK293 SMN2-luciferase splicing reporter, luminescence, 30-36 h | 210,000 tested, 2.8% active | AID 1458 | Potency, µM (highest dose often 46.1 µM), for the others: at the highest dose activity change, positive = activation, actives largely listed as activators; further: % of control where 0% means no effect; nearly all actives have a fitted effect of over 55% in size
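HEK293 cells carry an SMN2 minigene-luciferase reporter in which exon 7 inclusion puts luciferase in frame. Cells were seeded at 2000 cells/well, attached for 10-12 hours, then exposed to compounds for 30-36 hours at 37C before ONE-Glo luminescence.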
An asterisk follows results filed as active; ? = inconclusive; . = no result shown; [ ] = remark or other dose. In the library only some 7.3% were active in any assay of this set; here they are far more common. The call rests on the fitted dose curve; in most records, active means well fitted curve in the direction sought with a large enough effect; inconclusive means small, poorly fitted or top-dose-only effect, or another doubt; inactive means no such curve, though single readings can be large; an effect the other way counts as inactive or inconclusive. Potency means the concentration at half of the fitted maximal effect.

SMILES	KinaseGlo FLuc	FLuc modulator	NPC1 prom act	Rab9 promoter act	SMN2 splice enh
CC(C)C(C)C	.	.	.	.	-1.2%
CCOC(=O)N/N=C/c1ccccc1OCc1ccc(Cl)cc1	-1.1%	15.1µM*	-1.9%	-4.7%	27.0%
CN(/N=C/c1ccncc1)c1cnc2ccccc2n1	-0.8%	4.78µM*	?	3.98µM*	11.2µM*
CCCNC(=O)C(=O)NCC(c1ccc2c(c1)OCO2)N1CCOCC1 (stereo not given)	.	-0.2%	.	.	.
CC1(C)CCC(=O)N2CC[C@H]3C[C@H](OC(=O)Nc4ccccc4)C[C@@H]1[C@H]32	.	19µM*	?	?	.
O=C1N=C(N2CCOCC2)S/C1=C\c1cccs1	-13.2%	?	2.6%	24.1%	.
CN(CC(=O)Nc1ccccc1Cl)C(=O)c1cccc(S(=O)(=O)N2CCN(c3ccc(F)cc3)CC2)c1	.	3.38µM*	1.41µM*	2.24µM*	.
Cc1nc2ccccn2c1C(=O)N/N=C/c1ccc([N+](=O)[O-])o1	-1.1%	-6.3%	-8.8%	-5.8%	-37.4%
CC(C)(C)c1ccc(C(=O)Nc2ccc(C=C(C#N)C#N)cc2)cc1	2.4%	4.78µM*	?	0.501µM*	?
O=C(Nc1nc2ccccc2[nH]1)c1ccc(Br)o1	-15.1%	9.53µM*	?	?	12.6µM*
O=C(O)c1ccc(N/N=C/c2ccnc3ccccc23)cc1	.	1.35µM*	0.562µM*	?	.
O=C1C(C=NCCCN2CCCC2=O)=C(O)c2ccccc21	7.0%	19µM*	?	?	?
COC(=O)N/N=C/c1c[nH]c2ccccc12	-5.2%	-16.5%	-3.4%	1.4%	-46.9%
Cc1[nH]c2ccccc2c1/C=N/NC(=O)c1cccs1	3.1%	26.9µM*	5.6%	-1.4%	?
COc1cc(C2CC(=O)Oc3ccc(O)cc32)cc(OC)c1OC (stereo not given)	1.3%[39.9 µM]	.	.	.	.
COCn1c(-c2ccc(OC)cc2)nc2ccccc21	?	6.01µM*	?	2.51µM*	14.1µM*
Cc1cccc(NC(=O)Cn2cc(C(=O)C3CCCCC3)c3ccccc32)c1C	.	2.2%	.	.	-13.3%
Cc1ccc(NC(=O)c2ccc(NC(=O)N3CCSc4ncccc43)cc2)c(Cl)c1	.	-1.0%	.	.	.
Cc1cccc(-c2noc(CCc3ccccc3)n2)c1	0.7%	12µM*	?	2.82µM*	23.9%
NC(=O)c1ccccc1NC(=O)Nc1cccc(Cl)c1	-7.9%	15.1µM*	0.6%	-7.6%	11.9%
CCCc1ccc(OCC(=O)Nc2cc(S(=O)(=O)CC)ccc2O)cc1	-7.0%	26.9µM*	-1.1%	0.0%	.
O=C(NNc1nc2ccccc2o1)c1ccccc1	.	2.69µM*	?	0.794µM*	.
O=c1nc2c(O)cccn2c2c1c(=O)[nH]c1ccccc12	1.5%	4.0%	-0.7%	-6.0%	.
O=C(CN1C(=O)S/C(=C\C=C\c2ccccc2)C1=O)NC1CCS(=O)(=O)C1 (stereo not given)	.	5.36µM*	2.51µM*	2.82µM*	.
COc1ccc(C2=NS(=O)(=O)N(C)C(C(=O)Nc3ccc(C)cc3)=C2)cc1	.	-15.8%	-0.2%	1.4%	.
SMILES	KinaseGlo FLuc	FLuc modulator	NPC1 prom act	Rab9 promoter act	SMN2 splice enh
O=C(Nc1ccc(Cl)cn1)c1ccc2[nH]c(=O)c(=O)[nH]c2c1	.	-5.1%	-4.0%	2.8%	.
O=C(c1cc(-c2ccccc2)on1)N1CCN(c2ccccc2)CC1	.	23.9µM*	0.7%	-2.2%	.
Cc1nc2ccn(Cc3cccnc3)c(=O)c2cc1C(=O)N1CCN(c2ccccc2)CC1	.	-2.0%	.	.	.
O=C(CC(c1cccs1)S(=O)(=O)c1ccccc1)c1ccc(F)cc1 (stereo not given)	-8.1%	3.38µM*	2.4%	-3.6%	-12.0%
O=C(O)CSc1nc2ccccc2o1	-1.0%	-13.4%	0.7%	11.6%	-6.2%
Cc1cccc(-c2cc3nc(C)cc(C)n3n2)c1	-8.8%	6.75µM*	0.398µM*	0.447µM*	.
CC(C)c1ccc(OCc2ccc(C(=O)N3CCCC3)o2)cc1	.	16.9µM*	?	2µM*	.
CC(C)c1ccc(C2c3c(-c4ccccc4O)n[nH]c3C(=O)N2Cc2ccncc2)cc1 (stereo not given)	.	1.6%	.	.	8.2%
O=C(Nc1cccc(C(F)(F)F)c1)C1CCCN(S(=O)(=O)c2cccc3nsnc23)C1 (stereo not given)	.	-3.5%	.	.	-19.2%
CCOC(=O)c1c(C)[nH]c(C(=O)COC(=O)c2ccccn2)c1C	2.6%	6.01µM*	0.3%	5.3%	-9.9%
CC(C)c1ccc(NC(=O)c2cc(S(=O)(=O)NCc3ccccc3Cl)ccc2F)cc1	.	-4.1%	.	.	.
CCc1nnc(NC(=O)C(=O)c2cc(C)n(-c3ccccc3)c2C)s1	.	-5.6%	.	.	.
COc1ccc(/C=C/C(=O)Nc2ccc(Cl)cc2Cl)cc1	.	-9.0%	.	.	3.4%
O=C(OCc1ccccc1F)c1ccc2c(c1)-c1ccccc1C2=O	-3.1%	?	2.24µM*	2.24µM*	?
CCc1ccccc1N1CC(c2nc3ccccc3n2Cc2cccc(C)c2)CC1=O (stereo not given)	.	-16.2%	.	.	-6.3%
c1cnc(SCCOc2cccc3ccccc23)nc1	-1.9%	7.57µM*	?	2.24µM*	22.1%
O=C(NCc1ccco1)C1CCN(C(=O)N2CCOc3ccc(Cl)cc32)CC1	.	5.2%	.	.	.
Cc1ccc(NC(=O)N2CC3CCCN3c3ccccc32)c(C)c1 (stereo not given)	.	-11.4%	.	.	.
Nc1cc(C(=O)c2ccccc2)ccc1N1CCOCC1	0.1%	16.9µM*	?	25.5%	?
CC(C)(C)c1ccc(OCC(=O)Nc2ccc(-c3nc4cccnc4o3)cc2)cc1	-1.2%	0.2%	.	.	20.4%
COc1ccc2cc(-c3ccon3)ccc2c1	.	3.01µM*	?	?	.
CCCNC(=O)Cn1c(=O)c2cccn2c2cccnc21	.	-4.2%	.	.	.
Cc1cc(NC(=O)N2CCC(CN3CCOCC3)CC2)ccc1Br	.	-10.0%	.	.	.
O=C(NCc1ccccc1Cl)c1cc(=O)[nH]c2ccc(S(=O)(=O)N3CCCCC3)cc12	.	1.0%	.	.	-5.1%
CC(C)CC(=O)NCC(c1ccc2c(c1)OCO2)N1CCN(c2ccccc2)CC1 (stereo not given)	.	-2.3%	.	.	.
SMILES	KinaseGlo FLuc	FLuc modulator	NPC1 prom act	Rab9 promoter act	SMN2 splice enh
COc1cccc(C(=O)NC(=O)Nc2cc(C)on2)c1	-0.7%	?	?	1.58µM*	11.2µM*
CCOc1ccc(CNC(=O)c2cc3oc4ccccc4c3n2C)cc1	-5.9%	-6.3%	6.8%	-1.3%	25.1µM*
Cc1cccc(N(C)C(=O)Cn2c(=O)oc3cc(S(=O)(=O)N4CCCCC4)ccc32)c1	.	-8.6%	.	.	-2.7%
O=C(NN1CCOCC1)c1cn(-c2ccccc2)nc1-c1cccs1	.	21.3µM*	0.5%	1.1%	.
COc1ccc(OC(=O)c2ccc(Cl)cc2)c(C(C)=O)c1	.	?	-5.0%	-3.2%	.
CCc1c2c(nc3cccc(OC)c13)OC(CC)C2 (stereo not given)	-1.7%	.	.	.	1.7%
CNC(=O)c1cc2n(n1)CCCN(Cc1ccc(F)cc1)C2=O	.	-0.5%	.	.	.
COc1ccc(/C=N/NC(=O)CSc2ccccn2)cc1OC	.	19µM*	13.3%	19.8%	.

Assay outcomes (PubChem)
